Activity calls are given as the source filed them.

Experimental findings from PubChem BioAssay are described below.

Test [1] in a line: small molecules captured by biotinylated probe aFSTL3 – biochemical, small-molecule microarray, fluorescence 635/667, stem cell growth factor project, primary screen (AID 1064).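 Also: measures binding of the biotinylated anti-FSTL3 antibody to printed compounds.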 Conditions: higher = more signal.
Test [2] in a line: binders from COS7 lysate, DM2A8 probe, primary screen, torsin A project, cell lysate, small-molecule microarray, fluorescence 635/667 (AID 1065). Conditions: higher = more signal, COS7 lysate expressing mutant human TOR1A.
Test [3] in a line: small molecules captured by biotinylated probe aFGF2 – biochemical, small-molecule microarray, fluorescence 635/667, stem cell growth factor project, primary screen (AID 1067).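 Also: measures binding of biotinylated aFGF2 protein to printed compounds on slides; z-score merges feature fluorescence and signal-to-noise across triplicate slides.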 As to conditions: higher = more signal.
A short description of test [4]: small molecules captured by biotinylated probe aFGF10 – biochemical, small-molecule microarray, fluorescence 635/667, stem cell growth factor project, primary screen (AID 1071).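 Also: score merges 667 nm spot intensity and signal to noise from triplicate slides.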 Conditions: higher = more signal.
The target of test [5] is Neurogenic locus notch homolog protein 2 (Homo sapiens) (UniProt Q04721). Kind of test: small molecules binding Notch2 protein – biochemical, small-molecule microarray, 635 nm fluorescence, stem cell growth factors, primary screen (AID 1073). As to conditions: higher = more signal.
For test [6], the target named is Pro-neuregulin-1, membrane-bound isoform (Homo sapiens) (UniProt Q02297). In words: small molecules binding neuregulin-1 protein – biochemical, small-molecule microarray, fluorescence 635/667, psychiatric disease protein project, primary screen (AID 1075).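 Also: score combines 667 nm spot fluorescence with signal to noise.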 Conditions: NRG1 binding, 635 nm fluorescence, higher = more signal.
Pro-neuregulin-1, membrane-bound isoform (Homo sapiens), sequence (Q02297 whole entry, looked up, the tested form may be a part, canonical isoform): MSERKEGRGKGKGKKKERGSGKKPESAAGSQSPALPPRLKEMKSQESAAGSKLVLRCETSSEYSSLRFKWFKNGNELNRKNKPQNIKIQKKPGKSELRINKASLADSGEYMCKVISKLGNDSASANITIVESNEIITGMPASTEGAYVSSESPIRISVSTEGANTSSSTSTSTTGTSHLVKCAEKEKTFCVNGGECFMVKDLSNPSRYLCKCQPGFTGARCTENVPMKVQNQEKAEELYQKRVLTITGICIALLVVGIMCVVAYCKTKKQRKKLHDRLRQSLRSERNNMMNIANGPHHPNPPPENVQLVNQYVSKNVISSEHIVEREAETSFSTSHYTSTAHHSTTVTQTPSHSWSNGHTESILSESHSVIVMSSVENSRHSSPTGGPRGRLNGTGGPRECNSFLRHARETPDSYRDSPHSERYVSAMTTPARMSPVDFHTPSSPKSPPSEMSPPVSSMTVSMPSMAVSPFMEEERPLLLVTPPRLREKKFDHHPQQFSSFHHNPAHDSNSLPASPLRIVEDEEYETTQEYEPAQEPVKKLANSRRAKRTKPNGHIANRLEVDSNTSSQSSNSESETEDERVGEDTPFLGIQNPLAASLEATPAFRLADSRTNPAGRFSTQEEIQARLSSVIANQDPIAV
Test [7] deals with Neuregulin-1 EGF-like domain. In words: small molecules binding NRG1 EGF domain – biochemical, small-molecule microarray, 635 nm fluorescence, primary screen (AID 1081).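 Also: binding of the protein to compounds printed on small-molecule microarray slides.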 Conditions: higher = more signal.
Test [8] is described as follows: FRG1 expression reporter modulators in myotubes – cell-based, C2C12 myotubes, firefly/Renilla luciferase, luminescence, FRG1 inhibition for FSHD, primary screen (AID 1084). Conditions: FRG1 promoter luciferase, higher = more signal, called active from +8 up or from −8 down.
A short description of test [9]: small molecules captured by biotinylated probe aFST – biochemical, small-molecule microarray, fluorescence 635/667, stem cell growth factor project, primary screen (AID 1086).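 Also: score merges 667 nm fluorescence with signal-to-noise of each printed compound spot.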 Conditions: higher = more signal.
Test [10] can be described thus: binders of probe aHhip on microarray, primary screen, stem cell growth factor project, biochemical, small-molecule microarray, fluorescence 635/667 (AID 1087).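 Also: score merges spot fluorescence at 667nm with spot signal to noise ratio.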 As to conditions: higher = more signal.
Test [11] relates to PRMT1 (protein arginine N-methyltransferase 1). Kind of test: small molecules binding arginine methyltransferase PRMT1 – biochemical, small-molecule microarray, 635 nm fluorescence, primary screen (AID 1088).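 Also: binding of Prmt1 protein to compounds spotted on small-molecule microarray slides.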 Conditions: higher = more signal.
The nature of test [12]: growth effects on S. cerevisiae YJM789 – YJM789 clinical isolate, OD600, 24 h, basal, primary screen (AID 1089).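 Also: growth of clinical yeast isolate S. cerevisiae YJM 789 seeded 1000 cells per well; test concentration not given here.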 As to conditions: higher = more signal, called active from +8 up or from −8 down.
Test [13] can be described thus: S. pombe growth modifiers, basal conditions – strain 972, OD600, 24 h, no modulator, primary screen (AID 1090).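 Also: basal condition with compound alone and no growth modifier present; test concentration not given here.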 Conditions: S. pombe 972 growth, higher = more signal, called active from +8 up or from −8 down.
Test [14] in a line: budding yeast growth modifiers under rapamycin – strain BY4716, OD600, 96 h, primary screen (AID 1091). Also: test concentration not given here. Conditions: S. cerevisiae BY4716 + rapamycin, higher = more signal, called active from +8 up or from −8 down.
The target of test [15] is Torsin-1A-interacting protein 2 (Homo sapiens) (UniProt Q8NFQ8). Kind of test: small molecules binding lysate-expressed LULL1 – cell lysate, human LULL1 lysate, 635/667 nm fluorescence, primary screen (AID 1092).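 Also: probe is lysate of COS7 cells overexpressing human LULL1; score merges per-feature 667 nm fluorescence with signal-to-noise.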 As to conditions: small-molecule microarray, hLULL1 lysate binding, 635 nm fluorescence; higher = more signal.
Torsin-1A-interacting protein 2 (Homo sapiens), sequence (Q8NFQ8 whole entry, looked up): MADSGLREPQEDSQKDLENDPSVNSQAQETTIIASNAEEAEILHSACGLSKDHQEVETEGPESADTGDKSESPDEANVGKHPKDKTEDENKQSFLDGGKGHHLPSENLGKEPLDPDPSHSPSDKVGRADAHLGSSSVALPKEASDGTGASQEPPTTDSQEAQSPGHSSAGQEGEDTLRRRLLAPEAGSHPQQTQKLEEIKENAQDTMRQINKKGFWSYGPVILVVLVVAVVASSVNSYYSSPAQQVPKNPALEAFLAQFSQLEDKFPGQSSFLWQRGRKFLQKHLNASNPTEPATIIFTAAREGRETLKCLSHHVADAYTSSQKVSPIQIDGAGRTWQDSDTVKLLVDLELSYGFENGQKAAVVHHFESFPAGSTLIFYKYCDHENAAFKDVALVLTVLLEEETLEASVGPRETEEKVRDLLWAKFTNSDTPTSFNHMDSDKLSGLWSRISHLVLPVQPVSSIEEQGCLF
The nature of test [16]: optical density change of DRC41 E. coli – strain DRC41, OD650, 24 h, E. coli filamentation project, primary screen (AID 1093).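 Also: MC1000 strain lacking acrAB efflux and sulA so SOS filamentation is blocked; test concentration not given here.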 As to conditions: E. coli DRC41 growth, higher = more signal, called active from +8 up or from −8 down.
The nature of test [17]: probe aLefty2 binding to arrayed compounds – biochemical, biotinylated probe, 635/667 nm fluorescence, primary screen (AID 1094).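 Also: score merges spot fluorescence near 667 nm with spot signal-to-noise ratio.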 Conditions: small-molecule microarray, higher = more signal.
Test [18] has as its system Noggin (protein binding on small-molecule microarray). Kind of test: small molecules binding Noggin protein – biochemical, 635/667 nm fluorescence, primary screen (AID 1095).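 Also: score merges 667 nm feature fluorescence with signal to noise over triplicate slides.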 Conditions: 635 nm fluorescence, higher = more signal.
In test [19] the target is Neurogenic locus notch homolog protein 3 (Homo sapiens) (UniProt Q9UM47). Kind of test: small molecules binding NOTCH3 protein – biochemical, 635/667 nm fluorescence, primary screen (AID 1096). Conditions: small-molecule microarray, 635 nm fluorescence, higher = more signal.
Neurogenic locus notch homolog protein 3 (Homo sapiens), sequence (Q9UM47 whole entry, looked up): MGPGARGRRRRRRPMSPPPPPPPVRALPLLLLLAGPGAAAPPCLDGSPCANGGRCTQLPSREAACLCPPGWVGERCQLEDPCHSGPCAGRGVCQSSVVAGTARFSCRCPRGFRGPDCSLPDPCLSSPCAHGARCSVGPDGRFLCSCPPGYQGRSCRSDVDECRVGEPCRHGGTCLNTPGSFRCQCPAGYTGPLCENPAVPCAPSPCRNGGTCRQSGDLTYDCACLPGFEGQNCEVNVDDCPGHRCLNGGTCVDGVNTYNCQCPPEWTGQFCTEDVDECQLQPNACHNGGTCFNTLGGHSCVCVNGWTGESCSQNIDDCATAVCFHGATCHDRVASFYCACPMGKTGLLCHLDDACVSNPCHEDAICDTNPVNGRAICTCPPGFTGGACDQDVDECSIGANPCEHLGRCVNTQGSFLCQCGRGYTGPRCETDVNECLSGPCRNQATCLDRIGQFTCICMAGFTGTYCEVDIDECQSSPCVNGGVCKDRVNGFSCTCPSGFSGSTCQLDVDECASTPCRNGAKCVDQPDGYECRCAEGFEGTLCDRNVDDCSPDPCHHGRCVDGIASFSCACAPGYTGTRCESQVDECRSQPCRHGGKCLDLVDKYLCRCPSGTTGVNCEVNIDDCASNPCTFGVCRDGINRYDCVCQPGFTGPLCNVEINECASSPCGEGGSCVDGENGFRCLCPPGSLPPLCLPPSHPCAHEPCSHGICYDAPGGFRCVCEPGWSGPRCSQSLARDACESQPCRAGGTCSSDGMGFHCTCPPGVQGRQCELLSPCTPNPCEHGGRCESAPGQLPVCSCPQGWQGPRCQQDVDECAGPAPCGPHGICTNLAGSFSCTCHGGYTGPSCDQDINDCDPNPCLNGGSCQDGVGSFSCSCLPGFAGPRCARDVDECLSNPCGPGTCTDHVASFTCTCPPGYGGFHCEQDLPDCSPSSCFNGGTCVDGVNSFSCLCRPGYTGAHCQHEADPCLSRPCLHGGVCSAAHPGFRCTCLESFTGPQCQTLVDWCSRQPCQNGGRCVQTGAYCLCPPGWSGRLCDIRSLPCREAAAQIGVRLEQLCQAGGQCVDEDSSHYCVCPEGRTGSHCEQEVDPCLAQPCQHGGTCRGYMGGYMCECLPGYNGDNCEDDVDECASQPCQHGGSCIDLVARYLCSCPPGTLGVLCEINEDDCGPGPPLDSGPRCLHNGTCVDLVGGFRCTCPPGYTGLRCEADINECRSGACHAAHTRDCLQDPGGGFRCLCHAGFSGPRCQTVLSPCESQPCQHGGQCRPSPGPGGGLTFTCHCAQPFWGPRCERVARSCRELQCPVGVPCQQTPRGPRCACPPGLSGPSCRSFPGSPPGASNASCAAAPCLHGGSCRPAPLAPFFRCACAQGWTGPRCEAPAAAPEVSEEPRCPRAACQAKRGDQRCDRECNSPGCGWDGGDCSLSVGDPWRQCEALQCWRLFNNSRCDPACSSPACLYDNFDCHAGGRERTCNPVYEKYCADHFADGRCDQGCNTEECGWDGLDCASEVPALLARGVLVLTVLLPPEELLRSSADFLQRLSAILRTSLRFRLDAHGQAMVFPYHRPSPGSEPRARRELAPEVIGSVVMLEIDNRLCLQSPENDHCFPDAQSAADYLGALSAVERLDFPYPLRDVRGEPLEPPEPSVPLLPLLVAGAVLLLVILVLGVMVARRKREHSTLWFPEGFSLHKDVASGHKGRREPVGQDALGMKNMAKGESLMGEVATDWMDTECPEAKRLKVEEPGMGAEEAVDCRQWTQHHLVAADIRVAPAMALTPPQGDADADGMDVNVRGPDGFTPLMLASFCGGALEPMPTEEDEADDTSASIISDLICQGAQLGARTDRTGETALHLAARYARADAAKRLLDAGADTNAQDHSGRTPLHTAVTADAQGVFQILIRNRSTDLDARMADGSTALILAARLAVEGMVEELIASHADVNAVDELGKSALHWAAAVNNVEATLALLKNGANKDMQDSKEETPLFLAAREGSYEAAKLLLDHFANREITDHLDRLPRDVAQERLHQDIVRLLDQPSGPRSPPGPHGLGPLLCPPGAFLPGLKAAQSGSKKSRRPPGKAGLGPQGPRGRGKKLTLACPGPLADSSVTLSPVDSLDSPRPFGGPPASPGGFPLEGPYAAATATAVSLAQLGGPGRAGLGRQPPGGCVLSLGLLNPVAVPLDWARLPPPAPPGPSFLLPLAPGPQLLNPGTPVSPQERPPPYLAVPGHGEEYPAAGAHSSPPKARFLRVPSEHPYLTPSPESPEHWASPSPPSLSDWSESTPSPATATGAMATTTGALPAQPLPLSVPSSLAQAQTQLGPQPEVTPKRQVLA
Test [20] can be described thus: probe aEGFR binding to arrayed compounds – biochemical, biotinylated probe, 635/667 nm fluorescence, primary screen (AID 1097).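 Also: probe is a biotinylated anti-EGFR antibody binding compounds printed on slides; score combines fluorescence near 667 nm and signal to noise of each spot.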 Conditions: small-molecule microarray, higher = more signal.

Turning to `COC(=O)[C@@]1(Cc2ccccc2)[C@H]2c3cc(C(=O)N(C)C)n(Cc4ccccc4)c3C[C@H]2CN1C(=O)c1ccccc1`, the composite z-score is 0.0252 in [1]; -0.705 in test [2]; 0.274 in [3]; 0.747 in test [4]; 1.67 in test [5]; 0.614 in [6]. Besides, the composite z-score in test [7] is 1.26; in [9] it was 0.856; in test [10] it was 0.896; in [11], -0.361; in test [15], 2.59; in [17], 0.434. For the same molecule, the composite z-score was 0.018 in test [18], 0.85 in test [19] and 0.291 in [20]. The z-score was 0.273 (inactive) in test [8]; 0.84 (inactive) in test [12]; 1.74 (inactive) in test [13]; 1.51 (inactive) in [14]; -0.813 (inactive) in test [16].
Consider `CC1(C)C(=O)C(c2ccccc2)=C2CN3C(=O)N(CCc4ccccc4)C(=O)C3(Cc3ccccc3)C=C21` (stereo not given), for which the composite z-score is 0.0442 in test [1]; -0.219 in test [2]; -0.0465 in test [3]; 0.235 in test [4]; 1.63 in [5]; 0.328 in test [6]. For the same molecule, the composite z-score in test [7] is 0.949; in test [9], 1.15; in test [10], -0.11; in test [11], -0.377; in test [15], 2.83; in test [17], 0.336. Besides, the composite z-score in test [18] is -0.264; in test [19] it was 1.12; in test [20] it was 0.164. Moreover, the z-score was 0.586 (inactive) in [8]; 0.672 (inactive) in test [12]; 2.28 (inactive) in test [13]; 5.82 (inactive) in test [14]; -0.723 (inactive) in [16].
With `C=C(/C(=C/C[C@@H](OC(=O)c1ccncc1)c1ccc(CO)o1)c1cc(C(=O)OC)ccc1OC)C(C)C`, the composite z-score is -0.441 in test [1]; 1.46 in test [2]; -0.0226 in [3]; 0.901 in test [4]; 0.974 in test [5]; 1.15 in [6]. Moreover, the composite z-score is 0.954 in test [7]; 0.377 in test [9]; 0.0373 in test [10]; 1.53 in [11]; 2.47 in [15]; -0.129 in test [17]. For the same molecule, the values for the composite z-score in [18], in [19] and in [20] were 0.855, 1.03 and 0.0073, respectively. Further, the z-score in [8] was -1.13 (inactive); in test [12], 0.523 (inactive); in test [13], -1.28 (inactive); in test [14], -0.414 (inactive); in test [16], 0.481 (inactive).
Consider `O=C(NCC(O)CO)[C@]1(CCS(=O)(=O)c2ccccc2)N=C(c2ccc(OCCCO)cc2)O[C@@H]1c1ccccc1` (stereo not given in full), for which the composite z-score in test [1] is 0.871; in test [2], 1.87; in test [3], -0.0064; in [4] it was -0.299; in test [5] it was 0.158; in test [6], 2.3. The composite z-score was 1.3 in [7]; 1.08 in [9]; -0.288 in [10]; -0.214 in test [11]; 3.67 in [15]; -0.0949 in [17]. Further, the composite z-score in test [18] was -0.203; in [19] it was -0.256; in test [20] it was -0.0913. In addition, the z-score in test [8] was 0.47 (inactive); in test [12], -0.59 (inactive); in [13] it was -0.149 (inactive); in test [14], -0.92 (inactive); in test [16], 0.169 (inactive).
With `CCCNC(=O)[C@@]1(C)c2ccccc2C(=O)N(Cc2cc(C(F)(F)F)cc(C(F)(F)F)c2)[C@H]1c1ccc(CO)cc1`, the composite z-score in [1] was 0.177; in test [2] it was -0.0656; in test [3], -0.0653; in test [4], 0.108; in test [5] it was -0.626; in test [6], 1.68. The composite z-score was 1.37 in test [7]; -0.0368 in test [9]; -0.0645 in [10]; 1.43 in test [11]; 2.59 in test [15]; -0.119 in test [17]. The composite z-score in [18] is -0.675; in [19], -0.131; in test [20], -0.137. The z-score in test [8] was 0.0565 (inactive); in test [12], 0.0841 (inactive); in test [13], -0.25 (inactive); in test [14], -0.49 (inactive); in test [16], -0.667 (inactive).
